Assay results: PubChem BioAssay (NCI)
About 79,000 compounds went through this panel and 15% of them were active in at least one assay; those are over-represented in the sample as a whole. Cut-off read from the data, not from the text of the source: active = growth inhibition above about 70%; inactive = the rest. Where a SMILES comes first, the peptide text is derived from it.

How the values were obtained:
[1] = NCI Yeast Anticancer Drug Screen. Data for the rad50 strain (AID 155);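 note: 0% = growth of vehicle-only cultures of the same strain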; settings: S. cerevisiae rad50 strain growth inhibition; at 50.0 µM; stronger effect = higher value
Procedure, shortened: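 Genetically altered yeast (DNA repair pathway); compound treatment; growth inhibition vs vehicle ctrl.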

[2] = NCI Yeast Anticancer Drug Screen. Data for the mec2-1 strain (AID 157); settings: S. cerevisiae mec2-1 strain, at 50.0 µM, stronger effect = higher value
Procedure, shortened: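 Each compound was tested on mec2-1 yeast, a strain altered in DNA damage repair or cell cycle control. Growth inhibition is reported relative to vehicle.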

[3] = NCI Yeast Anticancer Drug Screen. Data for the sgs1 mgt1 strain (AID 161);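 note: 0% = growth of cultures given vehicle only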; settings: S. cerevisiae sgs1 mgt1 strain, at 50.0 µM, stronger effect = higher value
Procedure, shortened: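 Genetically altered yeast, compound exposure, growth inhibition relative to vehicle.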

[4] = NCI Yeast Anticancer Drug Screen. Data for the cln2 rad14 strain (AID 165);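 note: 0% = growth equal to vehicle treated cultures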; settings: S. cerevisiae cln2 rad14 strain, at 50.0 µM, stronger effect = higher value
Procedure, shortened: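 Test compounds were added to cln2 rad14 yeast cultures; inhibition of growth was then determined by comparison with vehicle treatment.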

[5] = NCI Yeast Anticancer Drug Screen. Data for the bub3 strain (AID 167); settings: S. cerevisiae bub3 mutant strain, at 50.0 µM, stronger effect = higher value
Procedure, shortened: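 Yeast carrying a defined mutation is treated with each compound, and growth is compared with that of vehicle-exposed cells to give inhibition.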

[6] = NCI Yeast Anticancer Drug Screen. Data for the mlh1 rad18 strain (AID 175); settings: S. cerevisiae mlh1 rad18 strain growth inhibition; at 50.0 µM; stronger effect = higher value
Procedure, shortened: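 Inhibition values reflect reduced growth of mutant yeast versus vehicle-treated controls following compound exposure; the mutations affect DNA damage repair.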

Measured: growth inhibition

CCOC(=O)C(C(=O)OC(c1ccccc1)c1ccccc1)(C(c1ccccc1)c1ccccc1)C(c1ccccc1)c1ccccc1
inactive: [1] 0.45% | [2] 18% | [3] 1.65% | [4] -9.25% | [5] -1.4% | [6] -10.8%

O=C(c1ccccc1)c1ccc(N2CCOCC2)cc1
inactive: [1] -29.4% | [2] -44.9% | [3] 24.4% | [4] 4.75% | [5] -7.85% | [6] -5.7%

NC=O
inactive: [1] -9.45% | [2] 11.2% | [3] 7.1% | [4] -1.4% | [5] -0.15% | [6] -11.7%

CCOC(=O)CNC(=O)C(CSSCC(NC(=O)OCc1ccccc1)C(=O)OC)NC(=O)C(NC(=O)OCc1ccccc1)C(C)C (stereo unspecified)
inactive: [1] 7.65% | [2] 21.3% | [3] 14.5% | [4] -1.65% | [5] -11.7% | [6] 56.6%

CN1CCC(OC(=O)C(O)C2CCCCC2)CC1 (stereo unspecified)
inactive: [1] 23.5% | [2] 23% | [3] 13.8% | [4] 31.2% | [5] 19.9% | [6] 41.8%

CCCCCCCCCCCCCCCC[Si](Cl)(Cl)Cl
inactive: [1] -0.6% | [2] -10.7% | [3] -5.85% | [4] -22.6% | [5] 2.95% | [6] 10.1%

CC(=O)N[C@H](CO)[C@H](O)c1ccc([N+](=O)[O-])cc1
inactive: [1] -12.2% | [2] 10.1% | [3] 9% | [4] -47.6% | [5] 16.1% | [6] 19.6%

c1ccc2c(c1)C(=C1c3ccccc3-c3ccccc31)c1ccccc1-2
inactive: [1] -6.4% | [2] -18.1% | [3] -0.3% | [4] -34.8% | [5] 6.85% | [6] -2.1%

CC(=O)OCCn1c([N+](=O)[O-])cnc1/C=[N+](/C)[O-]
inactive: [1] 11.2% | [2] 16.9% | [3] 16.8% | [4] 1.9% | [5] 9.85% | [6] 33.3%

O=C(N/N=C\c1ccc(Cl)cc1)c1ccccc1
inactive: [1] 8% | [2] 6.9% | [3] -0.1% | [4] 4.45% | [5] 7.05% | [6] -4.55%

NCCCCC(NC(=O)C(N)Cc1cnc[nH]1)C(=O)O (stereo not drawn) (H-His-Lys-OH; configuration not given here)
inactive: [1] 4.1% | [2] -5.75% | [3] -4% | [4] 13.3% | [5] 7.55% | [6] -12.2%

c1ccc2c3c(cc(CCc4cc5c(c6ccccc46)CCCC5)c2c1)CCCC3
inactive: [1] -9.8% | [2] -18.3% | [3] -5.65% | [4] -16% | [5] -8.9% | [6] -4.2%

C/C(CC1SCCCS1)=C(/C)CC1SCCCS1
inactive: [1] -34.8% | [2] -38.6% | [3] -23.1% | [4] -5% | [5] 2.25% | [6] -45%

CC(C)c1ccc(O)c(C(C)(C)C)c1
inactive: [1] -25.5% | [2] -29.8% | [3] -14.3% | [4] -13.9% | [5] -32.5% | [6] -14.6%

Cc1ccncc1.[O]=[Ge].[O]=[Ge].[O]=[Ge].[O]=[Ge].[O]=[Ge].[O]=[Ge][OH].[O]=[Ge][OH]
inactive: [1] -27.3% | [2] -35.4% | [3] -42.5% | [4] -23.1% | [5] -24.8% | [6] -30.1%

COc1ccc2c(c1)C/C(=C\c1cccc3ccccc13)C2=O
inactive: [1] -51.9% | [2] -19.3% | [3] -0.15% | [4] -23.1% | [5] 28.1% | [6] -0.7%

CC(C)N(C(=O)c1cccc([N+](=O)[O-])c1)C(C)C
inactive: [1] 14.6% | [2] 11.2% | [3] 7.5% | [4] -30.9% | [5] -4.1% | [6] 15.8%

CCCCC(=O)N[C@H]1C[C@H]2CC[C@@]1(C)C2(C)C
inactive: [1] -23.2% | [2] 7.5% | [3] -16.6% | [4] -4.05% | [5] 10.9% | [6] -11.8%

C=CCc1cc(C(=O)O)ccc1OC
inactive: [1] -36.4% | [2] -23.6% | [3] -16.1% | [4] -1.7% | [5] -30.4% | [6] -13.9%

O=C(CN1CCCc2ccccc21)c1ccc(Cl)cc1
inactive: [1] -13.2% | [2] -2.05% | [3] 2.55% | [4] 9.2% | [5] 14.1% | [6] 4.35%

O=C(CCl)OCC(CCl)OC(=O)CCl (stereo unspecified)
inactive: [1] -3.6% | [2] 29.1% | [3] 37.1% | [4] -15.2% | [5] 41.6% | [6] 0.6%
